Inconclusive results are not listed. A call without a number means that no potency is given here. The source made the active and inactive calls. The call rests on the fitted dose curve; in most records, active means well fitted cell-killing curve with a large enough effect in the repeat runs; inconclusive means weak or mixed curves; inactive means flat fitted curve, though single readings scatter.
Assay: qHTS assay to identify small molecule antagonists of the estrogen related receptor (ERR) signaling pathway from Tox21 library - cell viability counter screen (AID 1224834); further: nearly all actives have a fitted effect of over 30% in size
Settings: ERR reporter cells viability, CellTiter-Fluor, 17.5 h; series mostly up to 92.4 µM
Excerpt: National Center for Advancing Translational Sciences [NCATS]
NIH Chemical Genomics Center [NCGC]
U.S. Environmental Protection Agency [EPA]
National Institutes of Environmental Health Sciences [NIEHS]
National Toxicology Program [NTP]
U.S. Food and Drug Administration [FDA]
Estrogen related receptors (ERRs), the first orphan nuclear receptors discovered, play an important role in the control of cellular energy metabolism. ERRs are required for high-energy production in response to the environmental challenges. ERR-alpha was also identified as an adverse marker for breast cancer progression; ERR-alpha-positive tumors have a poor prognosis. To screen and to identify environmental compounds that perturb the ERR signaling pathways could provide valuable information for potential therapeutic or preventive measures in the treatment of metabolic disease. To differentiate true ERR antagonists or agonist from cytotoxic substances, the assay is multiplexed with cell viability assay.
Tox21 Assay Protocol Summary:
The ERR cells were dispensed at 2,000 cells/5 ul/well in 1536-well white plates using a Multidrop dispenser. After the assay plates were incubated at a 37 C/5% CO2 incubator for 6 hours, 23 nL of compounds dissolved in DMSO, positive and negative controls or DMSO only was transferred to the assay plate by a pin tool. The plates were incubated at 37 C for 17.5 hours. 1 ul/well of CellTiter-Fluor reagent was added into the assay plates using a Flying Reagent Dispenser. After 30-minute incubation at 37 C/5% CO2, the fluorescence intensity in the plates was measured using a ViewLux plate reader.
For `C#CC1(O)CCCCC1`, the Potency was “inactive”.
With `Clc1cc(Cl)c(-c2cc(Cl)c(Cl)cc2Cl)cc1Cl` the Potency was “inactive”.
In the case of `O=S(=O)(NS(=O)(=O)C(F)(F)F)C(F)(F)F`, the Potency is reported as 43.1 µM (active).
In the case of `CN`, the Potency is reported as “inactive”.
With `O=C(CCCCl)c1ccc(F)cc1` the Potency was “inactive”.
With `CCCC[N+]1(C)CCCC1` (tested in a mixture with another compound) the Potency was “inactive”.
With `CCOP(=O)(OCC)Oc1nc(Cl)c(Cl)cc1Cl` the Potency was “inactive”.
In the case of `[Cl-].[Cl-].[Sn+2]`, the Potency is reported as “inactive”.
In the case of `CCCCC(CC)COC(=O)c1ccccc1C(=O)OCC(CC)CCCC` (stereo not given), the Potency is reported as “inactive”.
With `ClCBr` the Potency was “inactive”.
For `Cc1c([N+](=O)[O-])c(C)c([N+](=O)[O-])c(C(C)(C)C)c1[N+](=O)[O-]`, the Potency was “inactive”.
With `COc1c2c(cc3c1OCO3)CCN(C)C2` the Potency was “inactive”.
In the case of `CCC(C)Br` (stereo not given), the Potency is reported as “inactive”.
In the case of `N#Cc1c2ccccc2cc2ccccc12`, the Potency is reported as “inactive”.
In the case of `CSC1=N[C@@](C)(c2ccccc2)C(=O)N1Nc1ccccc1`, the Potency is reported as “inactive”.
With `CC(Cc1ccc(OCC(=O)O)cc1)NCC(O)c1csc(C(F)(F)F)n1` (stereo not given) the Potency was “inactive”.
With `Oc1cccc(Cl)c1Cl` the Potency was “inactive”.
For `O=S(=O)(O)F`, the Potency was “inactive”.
For `CCCCn1cc[n+](C)c1` (tested in a mixture with another compound), the Potency was “inactive”.
For `Cc1cnc2c(C(=O)O)c(Cl)ccc2c1`, the Potency was “inactive”.
For `C=Cc1cccc(CCl)c1`, the Potency was “inactive”.
For `Cc1ccn2nc(S(=O)(=O)Nc3c(F)cccc3F)nc2n1`, the Potency was “inactive”.
With `CCCCN(CCCC)C(=S)[S-].CCCCN(CCCC)C(=S)[S-].[Ni+2]` the Potency was “inactive”.
With `CC(C)NCC(O)c1ccccc1Cl` (stereo not given) the Potency was “inactive”.
For `CC(=O)[O][Sn]([c]1ccccc1)([c]1ccccc1)[c]1ccccc1`, the Potency was 0.217 µM (active).
For `O=S1OCC2C(CO1)C1(Cl)C(Cl)=C(Cl)C2(Cl)C1(Cl)Cl` (stereo not given), the Potency was 54.5 µM (active).
In the case of `CC(=O)O.CC(=O)O.CC(=O)O.CC(=O)O.CC(=O)O.CC(=O)O.CC(=O)O.O.O.[Cr].[Cr].[Cr]`, the Potency is reported as “inactive”.
With `CCCCC/C=C\C/C=C\C/C=C\C/C=C\CCCC(=O)NCC(=O)O` the Potency was “inactive”.
For `COC(=O)C(C)N(C(=O)c1ccco1)c1c(C)cccc1C` (stereo not given), the Potency was “inactive”.
With `CC(Cl)CCl` (stereo not given) the Potency was “inactive”.
In the case of `O.O.O.O=C([O-])[C@H]([O-])[C@@H]([O-])C(=O)[O-].O=C([O-])[C@H]([O-])[C@@H]([O-])C(=O)[O-].[K+].[K+].[Sb+3].[Sb+3]`, the Potency is reported as 17.3 µM (active).
With `COP(=S)(OC)Oc1nc(Cl)c(Cl)cc1Cl` the Potency was “inactive”.
For `CCN(CC)C(=O)N[C@@H]1C=C2c3cccc4[nH]cc(c34)C[C@@H]2N(C)C1`, the Potency was “inactive”.
With `C=CCOC(=O)c1ccccc1N` the Potency was “inactive”.
With `CC(=O)[O][Pb]([c]1ccccc1)([c]1ccccc1)[c]1ccccc1` the Potency was 2.73 µM (active).
In the case of `BrCC(Br)(Br)Br`, the Potency is reported as “inactive”.
With `CCCN` the Potency was “inactive”.
With `ClC1(Cl)C2(Cl)C3(Cl)C4(Cl)C(Cl)(Cl)C5(Cl)C3(Cl)C1(Cl)C5(Cl)C24Cl` (stereo not given) the Potency was “inactive”.
In the case of `CCCCON=O`, the Potency is reported as “inactive”.
In the case of `CN1CCc2cc(Cl)c(O)cc2[C@H]2c3ccccc3CC[C@@H]21`, the Potency is reported as “inactive”.
Potency means the concentration at half of the fitted maximal effect.
